Laboratory results from PubChem BioAssay (Tox21).
Inconclusive results are not listed. Values without a mark were called inactive. Active and inactive are the calls of the source. Calls come from the whole dose curve.

system: not listed separately; assay: qHTS assay to identify small molecule agonists or antagonists of the thyroid stimulating hormone receptor (TSHR) signaling pathway - wild type cell line counter screen (AID 1259384); conditions: HEK293 wild type, cAMP HTRF counter-screen, hits give high values; series mostly up to 92.4 µM; cAMP activity change: at the top concentration
In short: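 Wild-type HEK293 cells were plated 18 h at 37 C/5% CO2, pin-dosed with compound plus Ro20-1724 medium, held 30 min at room temperature, then given cAMP-d2 and anti-cAMP-cryptate; fluorescence was read after 1 h. Fifteen concentrations, triplicate.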
% is set by controls: 0 for no effect and ±100 for the full control effect.

Point of comparison: `CC[C@]1(O)C[C@H]2CN(CCc3c([nH]c4ccccc34)[C@@](C(=O)OC)(c3cc4c(cc3OC)N(C=O)[C@H]3[C@@](O)(C(=O)OC)[C@H](OC(C)=O)[C@]5(CC)C=CCN6CC[C@]43[C@@H]65)C2)C1`, “cAMP activity change” value -5.94% [at 42.5 µM]. Against it:
- CCOC(=O)c1ccccc1C(=C1C=C(Br)C(=O)C(Br)=C1)c1cc(Br)c(O)c(Br)c1 — higher, 0.0378% [at 42.5 µM]
- CN1CCCN=C1COC(=O)C(O)(c1ccccc1)C1CCCCC1 (stereo unspecified) — higher, -2.82% [at 42.5 µM]
- OCCN1CCN(CCCN2c3ccccc3Sc3ccc(Cl)cc32)CC1 — higher, 1.26% [at 42.5 µM]
- CN1CC(=O)N2[C@H](c3ccc4c(c3)OCO4)c3[nH]c4ccccc4c3C[C@@H]2C1=O — higher, 5.17% [at 42.5 µM]
- COc1cc(N)c(Cl)cc1C(=O)NC1CCN(CCCOc2ccc(F)cc2)CC1OC (stereo unspecified) — higher, 6.25% [at 42.5 µM]
- CN1CCCC(n2nc(Cc3ccc(Cl)cc3)c3ccccc3c2=O)CC1 (stereo unspecified) — higher, -2.42% [at 42.5 µM]
- Cc1ccc(Cl)c(Nc2ccccc2C(=O)O)c1Cl — higher, -1.81% [at 42.5 µM]
- CCOC(=O)c1ccc(OCCN2C[C@H](O)[C@@H](O)[C@H](O)[C@H]2CO)cc1 — higher, 1.76% [at 42.5 µM]
- CC1(C)S[C@@H]2[C@H](NC(=O)C(c3ccccc3)S(=O)(=O)O)C(=O)N2[C@H]1C(=O)O (stereo partly specified) — higher, -3.93% [at 42.5 µM]
- CC(C)C[C@H](NC(=O)[C@H](CCc1ccccc1)NC(=O)CN1CCOCC1)C(=O)N[C@@H](Cc1ccccc1)C(=O)N[C@@H](CC(C)C)C(=O)[C@@]1(C)CO1 — higher, -0.546% [at 42.5 µM]
- O=C(O)c1cccc(-c2noc(-c3ccccc3F)n2)c1 — higher, 1.91% [at 42.5 µM]
- COc1ccccc1Oc1c(NS(=O)(=O)c2ccc(C(C)(C)C)cc2)nc(-c2ncccn2)nc1OCCO — higher, -1.71% [at 42.5 µM]

Point of comparison: `O=[N+]([O-])c1cc(C2CCCCC2)c(O)c([N+](=O)[O-])c1`, “cAMP activity change” value 2.04%. Against it:
- CN1C(=O)N(c2ccccc2Br)Cc2cnc(Nc3ccc4c(c3)OCC(CO)O4)nc21 (stereo unspecified) — lower, -1.73%
- CCCCCC#CC(=O)OC — higher, 2.9%
- Nc1nc2ccc([N+](=O)[O-])cc2s1 — lower, 0.172%
- OCCOCC#CCOCCO — lower, -2.07%
- Cc1cccc(O)c1N — lower, -6.87%
- C=C(C)[C@@H]1CCC2=CCC[C@@H](C)[C@]2(C)C1 — higher, 3.81%
- CCOC(C)=O — lower, 1.68%
- C1C[C@@H]2[C@H]3CC[C@H](C3)[C@@H]2C1 — lower, -0.023%

target: Thyrotropin receptor (Homo sapiens) (UniProt P16473); assay: qHTS assay to identify small molecule antagonists of the thyroid stimulating hormone receptor (TSHR) signaling pathway (AID 1259385); conditions: TSHR-HEK293 cAMP HTRF, TSH-stimulated antagonist mode; series mostly up to 92.4 µM; activity change, negative = inhibition: at the top concentration; note: nearly all actives have a fitted effect of over 20% in size; note: potency is the fitted concentration of half-maximal effect
In short: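 TSHR-HEK293 cells were plated and held 18 h at 37C/5% CO2, then given compound plus Ro20-1724 and stimulated with TSH at 1.5 ng/mL final. After 30 min at room temperature, cAMP was detected with cAMP-d2/anti-cAMP-cryptate (1 h) by fluorescence.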

Thyrotropin receptor (Homo sapiens), sequence (P16473 whole entry, looked up): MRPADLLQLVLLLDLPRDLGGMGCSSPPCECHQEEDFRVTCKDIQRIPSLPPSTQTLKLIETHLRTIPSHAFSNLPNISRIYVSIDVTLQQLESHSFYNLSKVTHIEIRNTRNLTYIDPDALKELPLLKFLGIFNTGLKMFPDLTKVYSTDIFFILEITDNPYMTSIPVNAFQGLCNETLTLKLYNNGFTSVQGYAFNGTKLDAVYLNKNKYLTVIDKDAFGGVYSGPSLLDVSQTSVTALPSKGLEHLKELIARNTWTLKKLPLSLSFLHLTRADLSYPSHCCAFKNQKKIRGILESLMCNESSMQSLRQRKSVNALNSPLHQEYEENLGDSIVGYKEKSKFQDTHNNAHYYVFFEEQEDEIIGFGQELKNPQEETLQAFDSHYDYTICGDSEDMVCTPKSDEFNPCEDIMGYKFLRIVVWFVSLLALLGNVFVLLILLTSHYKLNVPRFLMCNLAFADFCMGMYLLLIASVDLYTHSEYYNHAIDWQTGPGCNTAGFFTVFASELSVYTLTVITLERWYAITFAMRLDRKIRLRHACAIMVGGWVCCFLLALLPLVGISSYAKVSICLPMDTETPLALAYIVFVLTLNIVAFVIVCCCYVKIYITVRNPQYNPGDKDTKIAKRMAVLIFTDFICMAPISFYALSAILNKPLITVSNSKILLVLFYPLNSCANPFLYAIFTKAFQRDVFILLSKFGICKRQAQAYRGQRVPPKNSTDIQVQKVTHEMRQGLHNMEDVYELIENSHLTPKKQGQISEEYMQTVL

Point of comparison: `COc1ccccc1Oc1c(NS(=O)(=O)c2ccc(C(C)(C)C)cc2)nc(-c2ncccn2)nc1OCCO`, “activity change, negative = inhibition” value -12.8% [at 42.5 µM]. Against it:
- CC[C@]1(O)C[C@H]2CN(CCc3c([nH]c4ccccc34)[C@@](C(=O)OC)(c3cc4c(cc3OC)N(C=O)[C@H]3[C@@](O)(C(=O)OC)[C@H](OC(C)=O)[C@]5(CC)C=CCN6CC[C@]43[C@@H]65)C2)C1 — higher, -0.148% [at 42.5 µM]
- CCOC(=O)c1ccccc1C(=C1C=C(Br)C(=O)C(Br)=C1)c1cc(Br)c(O)c(Br)c1 — higher, -4.17% [at 42.5 µM]
- CN1CC(=O)N2[C@H](c3ccc4c(c3)OCO4)c3[nH]c4ccccc4c3C[C@@H]2C1=O — higher, 0.17% [at 42.5 µM]
- Cc1ccc(Cl)c(Nc2ccccc2C(=O)O)c1Cl — higher, -0.328% [at 42.5 µM]
- CCOC(=O)c1ccc(OCCN2C[C@H](O)[C@@H](O)[C@H](O)[C@H]2CO)cc1 — higher, 0.324% [at 42.5 µM]
- CC1(C)S[C@@H]2[C@H](NC(=O)C(c3ccccc3)S(=O)(=O)O)C(=O)N2[C@H]1C(=O)O (stereo partly specified) — higher, -1.65% [at 42.5 µM]
- CC(C)C[C@H](NC(=O)[C@H](CCc1ccccc1)NC(=O)CN1CCOCC1)C(=O)N[C@@H](Cc1ccccc1)C(=O)N[C@@H](CC(C)C)C(=O)[C@@]1(C)CO1 — higher, -0.206% [at 42.5 µM]
- O=C(O)c1cccc(-c2noc(-c3ccccc3F)n2)c1 — higher, -9.29% [at 42.5 µM]

Point of comparison: `CCOC(C)=O`, “activity change, negative = inhibition” value -0.327%. Against it:
- CC(=O)NC1(c2cccc(F)c2)CCN(CC[C@@]2(c3ccc(Cl)c(Cl)c3)CN(c3ccccc3)C(=O)CO2)CC1 — lower, -0.848%
- CCCCCC#CC(=O)OC — higher, 2.69%
- O=C=Nc1ccc(Cl)c(Cl)c1 — higher, -0.305%
- Cc1cccc(O)c1N — lower, -1.07%
- C=C(C)[C@@H]1CCC2=CCC[C@@H](C)[C@]2(C)C1 — higher, 3.06%
- C1C[C@@H]2[C@H]3CC[C@H](C3)[C@@H]2C1 — lower, -7.53%

With `OCCN1CCN(CCCN2c3ccccc3Sc3ccc(Cl)cc32)CC1` the Potency was 29.8 µM (active).
For `CN1CCCC(n2nc(Cc3ccc(Cl)cc3)c3ccccc3c2=O)CC1` (stereo unspecified), the Potency was 26.6 µM (active).
With `COc1cc(C(=O)NC2CCN(C)CC2)ccc1Nc1ncc2c(n1)N(C1CCCC1)CC(F)(F)C(=O)N2C` the Potency was 11.2 µM (active).
